The record followed here is PubChem BioAssay (NCATS).

Several values for one entry are separate records, joined by “and”; a condition that tells them apart may be missing. Equal entries are not always repeated. Inconclusive results are not listed. Activity calls are given as the source filed them. Unless noted, calls follow the shape of the full dose curve. Peptide text beside a SMILES is read from it.

For one test, the target named is alpha-glucosidase (Oryza sativa, rice) (UniProt Q653V4). The experiment in a line: Counterscreen for Glucocerebrosidase Inhibitors: qHTS Assay for Rice alpha-Glucosidase at pH 5.0 (AID 997; active = well fitted curve in the direction sought with a large enough effect;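 also: 0% = full activity with enzyme and -100% = basal without enzyme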). The settings on record: rice alpha-glucosidase enzyme activity; series mostly up to 76.9 µM; activity change, negative = inhibition: at the top concentration. The gist of the method: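 Endpoint fluorogenic assay at pH 5.0: compounds (0.7 nM to 77 uM) titrated against 4 nM rice enzyme and 400 uM 4-MU-alpha-glucoside for 20 min at room temperature; NaOH/glycine stop, read ex 365/em 440 nm, Hill-fitted AC50.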
On the technique in general: A counterscreen serves to expose hits that act by an unwanted route or on another target.
Consider `CC[N+](C)(C)Cc1ccccc1Br`, for which the “activity change, negative = inhibition” value was -1.46% (inactive).

With `CN=C(NC#N)Nc1ccc(C2=NNC(=O)C[C@@H]2C)cc1`, the “activity change, negative = inhibition” value was 1.59% (inactive).

As to `COc1ccc(CCNC[C@H](O)c2ccc(O)cc2)cc1OC`, the “activity change, negative = inhibition” value is -1.17% (inactive).

Test system in another test: not listed separately
The experiment in a line: qHTS Assay for Lipid Storage Modulators (AID 1519). As to activity change, negative = inhibition: % is scaled to controls: 0 for no effect and ±100 for the full control effect. The settings on record: Drosophila S3 cells, BODIPY lipid droplet/cell ratio, laser cytometry; at 25.7 µM (top of the series); cells loaded with oleic acid. The gist of the method:
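Cells seeded at 5,000 per well were treated with compounds over a concentration series and loaded with oleic acid (400 uM, as added). Lipid droplet fluorescence (488 nm excitation, 500-530 nm channel) was read by laser-scanning cytometry and normalized to 20 uM Triacsin C.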
(In general: qHTS replaces the single test concentration by a dilution series.)
For `CC(=O)N[C@@H](CC(=O)O)C(=O)N[C@@H](CCC(=O)O)C(=O)O` (Ac-Asp-Glu-OH), the activity change, negative = inhibition was -3.36% (inactive).

In the case of `Cc1cc(C(=O)NNCc2ccccc2)no1`, the activity change, negative = inhibition is -1.95% (inactive).

For `CC1(C)S[C@@H]2[C@H](NC(=O)Cc3ccccc3)C(=O)N2[C@H]1C(=O)O`, the activity change, negative = inhibition was -1.47% (inactive).

Take `CC(C)(C)C(=O)OCOC(=O)[C@@H]1N2C(=O)[C@@H](N=CN3CCCCCC3)[C@H]2SC1(C)C`: the activity change, negative = inhibition is -0.208% (inactive).

Turning to `CC[N+](C)(C)Cc1ccccc1Br`, the activity change, negative = inhibition is -0.125% (inactive).

Consider `CCN(CC)Cc1cc(Nc2ccnc3cc(Cl)ccc23)ccc1O`, for which the activity change, negative = inhibition is -2.24% (inactive).

Turning to `CCOc1ccc2c(c1)C(C)=CC(C)(C)N2`, the activity change, negative = inhibition is -15.7% (inactive).

For the compound `CC1(C)S[C@@H]2[C@H](NC(=O)[C@@H](NC(=O)N3CCNC3=O)c3ccccc3)C(=O)N2[C@H]1C(=O)O`, the activity change, negative = inhibition is -1.89% (inactive).

Turning to `Cc1c(C)c2c(c(C)c1O)CC[C@@](C)(CCC[C@@H](C)CCC[C@@H](C)CCCC(C)C)O2`, the activity change, negative = inhibition is -2.72% (inactive).

As for `Nc1c(Br)cc(Br)cc1CNC1CCC(O)CC1` (stereo not drawn), the activity change, negative = inhibition is -1.33% (inactive).

Staying with this test, now noted: Drosophila S3 cells, BODIPY lipid droplet/cell ratio, laser cytometry; at 57.5 µM (top of the series); cells loaded with oleic acid.
With `CC1=C(/C=C/C(C)=C/C=C/C(C)=C/C=C/C=C(C)/C=C/C=C(C)/C=C/C2=C(C)C(=O)CCC2(C)C)C(C)(C)CCC1=O`, the activity change, negative = inhibition was 5.18% (inactive).

Take `CC(=O)N[C@@H](CC(=O)O)C(=O)N[C@@H](CCC(=O)O)C(=O)O` (Ac-Asp-Glu-OH): the activity change, negative = inhibition was 6.33% (inactive).

For `NC(=O)c1ncn(C2OC(CO)C(O)C2O)n1` (stereo not drawn), the activity change, negative = inhibition was 2.97% (inactive).

For the compound `O=c1ccn([C@@H]2O[C@H](CO)[C@@H](O)[C@H]2O)c(=O)[nH]1`, the activity change, negative = inhibition was 1.01% (inactive).

For `Cc1cn([C@H]2C[C@H](O)[C@@H](CO)O2)c(=O)[nH]c1=O`, the activity change, negative = inhibition was -2.02% (inactive).

Take `CC[N+](C)(C)Cc1ccccc1Br`: the activity change, negative = inhibition is 0.506% (inactive).

With `OCc1ccccc1O[C@@H]1O[C@H](CO)[C@@H](O)[C@H](O)[C@H]1O`, the activity change, negative = inhibition is -1.43% (inactive).

As to `CN1Cc2c(N)cccc2C(c2ccccc2)C1` (stereo not drawn), the activity change, negative = inhibition is 0.643% (inactive).

`C=CCSSSCC=C`: the activity change, negative = inhibition was 6.54% (inactive).

Turning to `CN=C(NC#N)Nc1ccc(C2=NNC(=O)C[C@@H]2C)cc1`, the activity change, negative = inhibition was -3.97% (inactive).

Take `CCCC(=O)Nc1ncnc2c1ncn2[C@@H]1O[C@@H]2COP(=O)(O)O[C@H]2[C@H]1OC(=O)CCC`: the activity change, negative = inhibition was 1.77% (inactive).

As for `CCC(=O)NCCC1CCc2ccc3c(c21)CCO3` (stereo not drawn), the activity change, negative = inhibition is 11.3% (inactive).

For `CCCC(=O)Nc1ncnc2c1ncn2C1OC2COP(=O)(O)OC2C1OC(=O)CCC` (stereo not drawn), the activity change, negative = inhibition is 10.5% (inactive).

In the case of `C[C@@H]1CCC2[C@@H](C)[C@@H](O)O[C@@H]3O[C@@]4(C)CC[C@@H]1[C@@]23OO4` (stereo partly drawn), the activity change, negative = inhibition was -0.729% (inactive).

With `CC1=C(/C=C/C(C)=C/C=C/C(C)=C/C=C/C=C(C)/C=C/C=C(C)/C=C/C2=C(C)CCCC2(C)C)C(C)(C)CCC1`, the activity change, negative = inhibition is 1.45% (inactive).

In the case of `Nc1c(Br)cc(Br)cc1CNC1CCC(O)CC1` (stereo not drawn), the activity change, negative = inhibition was 7.29% (inactive).

Turning to `Oc1cc(O)c2c(c1)OC(c1ccc(O)c(O)c1)C(O)C2` (stereo not drawn), the activity change, negative = inhibition was 7.06% (inactive).

On to `Cc1c(C)c2c(c(C)c1O)CC[C@@](C)(CCC[C@H](C)CCC[C@H](C)CCCC(C)C)O2`, for which the activity change, negative = inhibition is 0.911% (inactive).

As for `O=C(O)CN(CCN(CC(=O)O)CC(=O)O)CC(=O)O`, the activity change, negative = inhibition is 6.6% (inactive).

The test is the same for the next values; noted with them: Drosophila S3 cells, BODIPY lipid droplet/cell ratio, laser cytometry; measured here: cell count channel max response; cells loaded with oleic acid.
`CC1=C(/C=C/C(C)=C/C=C/C(C)=C/C=C/C=C(C)/C=C/C=C(C)/C=C/C2=C(C)C(=O)CCC2(C)C)C(C)(C)CCC1=O`: the max response turned out to be 20.9%.

For the compound `CC(=O)N[C@@H](CC(=O)O)C(=O)N[C@@H](CCC(=O)O)C(=O)O` (Ac-Asp-Glu-OH), the max response is -8.34% and 14.1%.

Consider `Cc1cc(C(=O)NNCc2ccccc2)no1`, for which the max response is -16.5%.

For `NC(=O)c1ncn(C2OC(CO)C(O)C2O)n1` (stereo not drawn), the max response worked out at 6.51%.

For the compound `O=c1ccn([C@@H]2O[C@H](CO)[C@@H](O)[C@H]2O)c(=O)[nH]1`, the max response was -6.37%.

As for `CC1(C)S[C@@H]2[C@H](NC(=O)Cc3ccccc3)C(=O)N2[C@H]1C(=O)O`, the max response turned out to be 2.65%.

Regarding `Cc1cn([C@H]2C[C@H](O)[C@@H](CO)O2)c(=O)[nH]c1=O`, the max response is -24%.

As to `CC(C)(C)C(=O)OCOC(=O)[C@@H]1N2C(=O)[C@@H](N=CN3CCCCCC3)[C@H]2SC1(C)C`, the max response is -9.59%.

Regarding `CC[N+](C)(C)Cc1ccccc1Br`, the max response was 1.39% and 57.6%.

In the case of `CCN(CC)Cc1cc(Nc2ccnc3cc(Cl)ccc23)ccc1O`, the max response is -18.5%.

Take `OCc1ccccc1O[C@@H]1O[C@H](CO)[C@@H](O)[C@H](O)[C@H]1O`: the max response was -14.9%.

Regarding `CN1Cc2c(N)cccc2C(c2ccccc2)C1` (stereo not drawn), the max response stood at 11.3%.

For `C=CCSSSCC=C`, the max response was -4.64%.

Take `CCOc1ccc2c(c1)C(C)=CC(C)(C)N2`: the max response was -17.3%.

In the case of `CN=C(NC#N)Nc1ccc(C2=NNC(=O)C[C@@H]2C)cc1`, the max response is -17.4%.

`CCCC(=O)Nc1ncnc2c1ncn2[C@@H]1O[C@@H]2COP(=O)(O)O[C@H]2[C@H]1OC(=O)CCC`: the max response is -7.18%.

`CCC(=O)NCCC1CCc2ccc3c(c21)CCO3` (stereo not drawn): the max response was 9.34%.

In the case of `CCCC(=O)Nc1ncnc2c1ncn2C1OC2COP(=O)(O)OC2C1OC(=O)CCC` (stereo not drawn), the max response turned out to be 15.6%.

For `C[C@@H]1CCC2[C@@H](C)[C@@H](O)O[C@@H]3O[C@@]4(C)CC[C@@H]1[C@@]23OO4` (stereo partly drawn), the max response came to 14.2%.

Turning to `CC1(C)S[C@@H]2[C@H](NC(=O)[C@@H](NC(=O)N3CCNC3=O)c3ccccc3)C(=O)N2[C@H]1C(=O)O`, the max response is -12.9%.

On to `CC1=C(/C=C/C(C)=C/C=C/C(C)=C/C=C/C=C(C)/C=C/C=C(C)/C=C/C2=C(C)CCCC2(C)C)C(C)(C)CCC1`, for which the max response stood at 15.1%.

With `Cc1c(C)c2c(c(C)c1O)CC[C@@](C)(CCC[C@@H](C)CCC[C@@H](C)CCCC(C)C)O2`, the max response is 2.07%.

On to `Nc1c(Br)cc(Br)cc1CNC1CCC(O)CC1` (stereo not drawn), for which the max response is -4.61% and 6.29%.

On to `Oc1cc(O)c2c(c1)OC(c1ccc(O)c(O)c1)C(O)C2` (stereo not drawn), for which the max response was 2.83%.

Regarding `Cc1c(C)c2c(c(C)c1O)CC[C@@](C)(CCC[C@H](C)CCC[C@H](C)CCCC(C)C)O2`, the max response is -14.2%.

In the case of `O=C(O)CN(CCN(CC(=O)O)CC(=O)O)CC(=O)O`, the max response is -1.95%.
